Where a name gives a salt, the structure may show the parent alone. ± gives the standard deviation.
Columns and labels:
Jurkat [1] = assay: mean cell size (FSC-A) relative to DMSO control (fraction of control); higher = larger cells; conditions: 48 h
In short: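 Jurkat cells seeded at 600 cells/µl were incubated 1 h, then exposed for 48h to the Enzo Screen-Well FDA Approved Drug Library v2.0 at 25µM in 0.9% (v/v) final DMSO. Drugs that cut counts below 20% of controls were diluted 10-fold and retested, down to 25nM. Cell count and mean cell size (forward scatter area) were read on an Accuri C6 flow cytometer, relative to solvent-only controls. Plates held 6-12 controls; values are means of 3 biological replicates.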

Jurkat [2] = assay: cell count relative to DMSO control (fraction of control); higher = more cells (less growth inhibition); conditions: 48 h

Structure (SMILES)	mean cell size (Jurkat [1])	cell count (Jurkat [2])
c1ccc2c(CC3=NCCN3)cccc2c1 [Naphazoline·HCl] (concentration: 25 µM)	0.94 ± 0.024	0.864 ± 0.024
COc1c2occc2cc2ccc(=O)oc12 [Methoxsalen (Xanthotoxin)] (concentration: 25 µM)	1.04 ± 0.019	0.761 ± 0.14
O=C1CC2(CCCC2)CC(=O)N1CCCCN1CCN(c2ncccn2)CC1 [Buspirone·HCl] (concentration: 25 µM)	0.9275 ± 0.0078	0.96 ± 0.097
Cc1ccc(Cl)c(Nc2ccccc2C(=O)O)c1Cl [Meclofenamate·Na] (concentration: 25 µM)	0.903 ± 0.031	0.293 ± 0.032
O=C(O)c1cc(/N=N/c2ccc(S(=O)(=O)Nc3ccccn3)cc2)ccc1O [Sulfasalazine] (concentration: 25 µM)	0.965 ± 0.024	0.914 ± 0.11
COc1cc(C)c(/C=C/C(C)=C/C=C/C(C)=C/C(=O)O)c(C)c1C [Acitretin] (concentration: 25 µM)	0.883 ± 0.021	0.625 ± 0.11
CC(=O)OCC(=O)[C@@]1(O)CC[C@H]2[C@@H]3CCC4=CC(=O)CC[C@]4(C)[C@H]3[C@@H](O)C[C@@]21C [Hydrocortisone Acetate] (concentration: 25 µM)	0.959 ± 0.045	0.716 ± 0.12
O=C1[C@H](CC[C@H](O)c2ccc(F)cc2)[C@@H](c2ccc(O)cc2)N1c1ccc(F)cc1 [Ezetimibe] (concentration: 25 µM)	1.03 ± 0.022	0.639 ± 0.061
CCN(CC)C(=O)C1(c2ccccc2)CC1CN (stereo unspecified) [Milnacipran·HCl] (concentration: 25 µM)	0.977 ± 0.032	0.792 ± 0.1
CNS(=O)(=O)Cc1ccc2[nH]cc(CCN(C)C)c2c1 [Sumatriptan Succinate] (concentration: 25 µM)	0.955 ± 0.031	0.738 ± 0.1
CC1=C(C/C=C(\C)CCC[C@H](C)CCC[C@H](C)CCCC(C)C)C(=O)c2ccccc2C1=O [Phytonadione] (concentration: 25 µM)	0.986 ± 0.024	0.886 ± 0.1
O=C1C(=O)c2ccccc2C(O)=C1C1CCC(c2ccc(Cl)cc2)CC1 (stereo unspecified) [Atovaquone] (concentration: 25 µM)	0.91 ± 0.015	0.462 ± 0.039
CC(=O)Oc1ccc(C(c2ccc(OC(C)=O)cc2)c2ccccn2)cc1 [Bisacodyl] (concentration: 25 µM)	0.915 ± 0.013	0.813 ± 0.09
NCC[C@H](O)C(=O)N[C@@H]1C[C@H](N)[C@@H](O[C@H]2O[C@H](CN)[C@@H](O)[C@H](O)[C@H]2O)[C@H](O)[C@H]1O[C@H]1O[C@H](CO)[C@@H](O)[C@H](N)[C@H]1O [Amikacin Disulfate] (concentration: 25 µM)	0.994 ± 0.028	0.921 ± 0.014
Nc1nc(F)nc2c1ncn2[C@@H]1O[C@H](COP(=O)(O)O)[C@@H](O)[C@@H]1O [Fludarabine Phosphate] (concentration: 2.5 µM)	1.327 ± 0.0094	0.378 ± 0.024
CN(C)CCc1c[nH]c2ccc(C[C@H]3COC(=O)N3)cc12 [Zolmitriptan] (concentration: 25 µM)	0.996 ± 0.017	0.419 ± 0.11
CCCNC(=O)NS(=O)(=O)c1ccc(Cl)cc1 [Chlorpropamide] (concentration: 25 µM)	1.04 ± 0.021	1.02 ± 0.048
CC(C)Nc1cccnc1N1CCN(C(=O)c2cc3cc(NS(C)(=O)=O)ccc3[nH]2)CC1 [Delavirdine Mesylate] (concentration: 25 µM)	0.942 ± 0.036	0.887 ± 0.099
C[C@]12CCC3=C4CCC(=O)C=C4CC[C@H]3[C@@H]1CC[C@@]2(O)CC#N [Dienogest] (concentration: 25 µM)	0.963 ± 0.035	0.827 ± 0.15
NNc1nncc2ccccc12 [Hydralazine·HCl] (concentration: 25 µM)	0.98 ± 0.075	0.537 ± 0.045
CCCCCN(C)CCC(O)(P(=O)(O)O)P(=O)(O)O [Ibandronate·Na Monohydrate] (concentration: 25 µM)	0.941 ± 0.063	0.298 ± 0.14
Nc1c(CC(=O)O)cccc1C(=O)c1ccc(Br)cc1 [Bromfenac] (concentration: 25 µM)	0.938 ± 0.018	1.05 ± 0.05
C[C@@H]1[C@H](O)[C@@H](C)/C=C/C=C/C=C/C=C/C=C/C=C/C=C/[C@H](O[C@@H]2O[C@H](C)[C@@H](O)[C@H](N)[C@@H]2O)C[C@@H]2O[C@](O)(C[C@@H](O)C[C@@H](O)[C@H](O)CC[C@@H](O)C[C@@H](O)CC(=O)O[C@H]1C)C[C@H](O)[C@H]2C(=O)O [Amphotericin B] (concentration: 25 µM)	1.016 ± 0.0092	0.27 ± 0.024

From the supplement of paper PMC4709259
